Assay in all cases: log2 fold change, soluble protein after heating vs DMSO (PISA); higher = thermal stabilisation; K562 lysate, 10 uM; active = over 0.2 and 3.5 SD of the protein, either way, in both replicates (recomputed)
Compound in one assay: CN1CC[C@H](c2c(O)cc(O)c3c(=O)cc(-c4ccccc4Cl)oc23)[C@H](O)C1 [alvocidib]
A digest of the protocol: (§1)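 Log-two fold change in thermal stability relative to solvent controls is reported from duplicates. For each sample, crude K562 extract from dounce-homogenised pellets in PBS pH 7.4 with 1 mM MgCl2, at 1 mg/mL protein, was treated with 10 μM compound for 30 min. Aliquots heated for 3 min across 48°C-58°C were pooled, brought to 0.5% NP-40 at 4°C and cleared at 21,000xg for 90 min. The supernatant was quantified by TMTpro 16plex LC-MS/MS with channel sums equalised.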

Compound in a further assay: CN1CCc2c(c3ccccc3n2Cc2ccc(C(=O)NO)cc2)C1 [Tubastatin A]
In a few lines: as §1

Compound in assay [1]: CNC(=O)C1=CC=CC=C1NC2=NC(=NC=C2Cl)NC3=C(C=C(C=C3)N4CCOCC4)OC
In a few lines: as §1

Compound in a further assay: CNC(=O)c1ccc(Nc2ncc(C(F)(F)F)c(NCc3nccnc3N(C)S(C)(=O)=O)n2)cc1 [defactinib]
A digest of the protocol: as §1

Compound in assay [2]: CNc1nc(-c2ccc3c(N)n[nH]c3c2)cc(N2C[C@@H](C(=O)NC3CCCCC3)CC[C@H]2C)n1
In a few lines:
as §1

Compound in the next assay: COC(=O)N[C@@H](C)CNc1nccc(-c2cn(C(C)C)nc2-c2cc(Cl)cc(NS(C)(=O)=O)c2F)n1 [encorafenib]
In a few lines:
as §1

Compound in assay [3]: COC(=O)[C@H](CCSC)NC(=O)C1=C(C=C(C=C1)NC[C@H](CS)N)C2=CC=CC=C2
In a few lines: as §1

Compound in a further assay: COc1cc(Nc2ncc3c(n2)-c2ccc(Cl)cc2C(c2c(F)cccc2OC)=NC3)ccc1C(=O)O [alisertib]
A digest of the protocol:
as §1

Compound in assay [4]: COc1cc2nc(-c3cc(F)ccc3O)nc(N[C@@H]3CNC[C@H]3C(C)(C)O)c2cc1OC
In a few lines: as §1

Compound in a further assay: COc1cc2ncnc(Nc3ccc(F)c(Cl)c3)c2cc1OCCCN1CCOCC1 [gefitinib]
A digest of the protocol: as §1

Targets with a hit are over-represented here; the source holds about 8,800 in all. About 0.5% of all pairs of compound and target were hits. Unmarked numbers belong to inactive results.

Sequence of UniProt Q9Y6M4 (Q9Y6M4 whole entry, looked up): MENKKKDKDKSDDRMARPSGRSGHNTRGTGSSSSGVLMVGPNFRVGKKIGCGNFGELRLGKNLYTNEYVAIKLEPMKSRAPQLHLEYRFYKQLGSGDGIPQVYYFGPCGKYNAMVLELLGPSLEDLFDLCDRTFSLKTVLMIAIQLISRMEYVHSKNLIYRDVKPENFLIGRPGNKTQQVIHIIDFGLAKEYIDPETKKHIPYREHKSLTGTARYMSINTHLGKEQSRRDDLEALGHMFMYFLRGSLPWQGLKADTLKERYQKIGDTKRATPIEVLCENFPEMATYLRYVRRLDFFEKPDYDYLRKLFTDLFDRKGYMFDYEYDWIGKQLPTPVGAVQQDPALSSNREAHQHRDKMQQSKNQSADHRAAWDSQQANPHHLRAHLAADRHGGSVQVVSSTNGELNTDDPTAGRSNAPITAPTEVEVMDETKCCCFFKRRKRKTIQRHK
Sequence of UniProt Q9H3Z4 (Q9H3Z4 whole entry, looked up): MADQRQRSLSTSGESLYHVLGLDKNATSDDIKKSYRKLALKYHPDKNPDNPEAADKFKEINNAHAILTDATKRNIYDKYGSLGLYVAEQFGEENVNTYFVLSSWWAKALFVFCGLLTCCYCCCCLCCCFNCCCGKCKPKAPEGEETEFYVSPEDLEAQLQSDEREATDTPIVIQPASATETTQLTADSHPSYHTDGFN
Sequence of UniProt P31146 (P31146 whole entry, looked up): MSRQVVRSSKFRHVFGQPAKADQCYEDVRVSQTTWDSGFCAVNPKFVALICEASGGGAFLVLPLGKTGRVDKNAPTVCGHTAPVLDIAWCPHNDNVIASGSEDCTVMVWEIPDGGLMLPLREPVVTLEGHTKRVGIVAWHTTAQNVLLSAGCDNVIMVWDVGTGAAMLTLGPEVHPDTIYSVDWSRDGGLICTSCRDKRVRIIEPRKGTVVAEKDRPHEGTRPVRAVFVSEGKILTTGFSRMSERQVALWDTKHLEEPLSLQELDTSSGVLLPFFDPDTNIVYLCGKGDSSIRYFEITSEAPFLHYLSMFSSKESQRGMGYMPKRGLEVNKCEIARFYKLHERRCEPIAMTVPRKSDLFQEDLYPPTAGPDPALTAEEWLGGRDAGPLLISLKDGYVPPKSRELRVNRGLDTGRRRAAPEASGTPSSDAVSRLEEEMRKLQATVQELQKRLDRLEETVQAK
Sequence of UniProt Q16850 (Q16850 whole entry, looked up): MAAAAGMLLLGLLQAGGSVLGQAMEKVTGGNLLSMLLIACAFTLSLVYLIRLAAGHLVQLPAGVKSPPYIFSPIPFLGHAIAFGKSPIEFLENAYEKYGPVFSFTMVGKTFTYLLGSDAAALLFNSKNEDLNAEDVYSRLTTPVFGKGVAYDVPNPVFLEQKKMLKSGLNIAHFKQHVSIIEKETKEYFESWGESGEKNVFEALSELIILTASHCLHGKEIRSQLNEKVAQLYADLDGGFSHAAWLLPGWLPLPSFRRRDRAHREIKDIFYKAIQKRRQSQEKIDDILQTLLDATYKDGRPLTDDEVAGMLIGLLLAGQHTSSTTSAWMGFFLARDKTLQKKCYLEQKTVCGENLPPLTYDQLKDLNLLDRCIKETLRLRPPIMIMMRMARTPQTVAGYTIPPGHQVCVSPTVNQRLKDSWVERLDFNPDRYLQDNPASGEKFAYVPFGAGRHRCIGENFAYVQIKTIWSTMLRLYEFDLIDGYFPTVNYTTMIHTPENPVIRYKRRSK
Sequence of UniProt P17661 (P17661 whole entry, looked up): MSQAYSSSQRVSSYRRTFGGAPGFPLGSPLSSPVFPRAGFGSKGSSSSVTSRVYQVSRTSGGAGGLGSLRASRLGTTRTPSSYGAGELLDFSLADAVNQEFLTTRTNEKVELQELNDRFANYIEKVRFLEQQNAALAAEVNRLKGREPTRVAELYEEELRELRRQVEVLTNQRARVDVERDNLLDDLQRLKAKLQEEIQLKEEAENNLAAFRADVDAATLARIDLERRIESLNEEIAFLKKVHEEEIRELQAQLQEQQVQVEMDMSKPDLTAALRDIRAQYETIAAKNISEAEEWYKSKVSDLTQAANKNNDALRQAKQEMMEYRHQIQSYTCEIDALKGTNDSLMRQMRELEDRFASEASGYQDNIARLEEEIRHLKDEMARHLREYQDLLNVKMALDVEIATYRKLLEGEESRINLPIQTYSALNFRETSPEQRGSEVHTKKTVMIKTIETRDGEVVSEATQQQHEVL
Sequence of UniProt P83436 (P83436 whole entry, looked up): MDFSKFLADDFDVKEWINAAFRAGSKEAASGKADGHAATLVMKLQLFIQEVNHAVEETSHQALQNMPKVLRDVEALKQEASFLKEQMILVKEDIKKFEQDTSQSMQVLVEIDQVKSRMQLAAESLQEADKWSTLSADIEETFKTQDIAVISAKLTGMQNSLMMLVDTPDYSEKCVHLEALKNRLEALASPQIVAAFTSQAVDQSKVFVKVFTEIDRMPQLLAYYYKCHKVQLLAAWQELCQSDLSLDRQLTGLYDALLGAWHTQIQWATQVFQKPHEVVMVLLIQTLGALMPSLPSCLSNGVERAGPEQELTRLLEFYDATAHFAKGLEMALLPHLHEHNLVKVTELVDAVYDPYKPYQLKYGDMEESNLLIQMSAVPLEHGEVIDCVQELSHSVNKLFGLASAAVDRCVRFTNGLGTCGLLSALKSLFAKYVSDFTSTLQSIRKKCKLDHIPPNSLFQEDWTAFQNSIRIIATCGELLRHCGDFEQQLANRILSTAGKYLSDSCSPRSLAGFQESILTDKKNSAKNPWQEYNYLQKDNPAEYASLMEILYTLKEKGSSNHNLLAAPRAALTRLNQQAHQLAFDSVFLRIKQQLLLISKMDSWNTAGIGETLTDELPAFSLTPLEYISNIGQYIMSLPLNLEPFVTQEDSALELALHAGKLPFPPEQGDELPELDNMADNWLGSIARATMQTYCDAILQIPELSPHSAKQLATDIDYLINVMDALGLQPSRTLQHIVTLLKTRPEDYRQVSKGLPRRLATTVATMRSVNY
Sequence of UniProt Q96BY6 (Q96BY6 whole entry, looked up): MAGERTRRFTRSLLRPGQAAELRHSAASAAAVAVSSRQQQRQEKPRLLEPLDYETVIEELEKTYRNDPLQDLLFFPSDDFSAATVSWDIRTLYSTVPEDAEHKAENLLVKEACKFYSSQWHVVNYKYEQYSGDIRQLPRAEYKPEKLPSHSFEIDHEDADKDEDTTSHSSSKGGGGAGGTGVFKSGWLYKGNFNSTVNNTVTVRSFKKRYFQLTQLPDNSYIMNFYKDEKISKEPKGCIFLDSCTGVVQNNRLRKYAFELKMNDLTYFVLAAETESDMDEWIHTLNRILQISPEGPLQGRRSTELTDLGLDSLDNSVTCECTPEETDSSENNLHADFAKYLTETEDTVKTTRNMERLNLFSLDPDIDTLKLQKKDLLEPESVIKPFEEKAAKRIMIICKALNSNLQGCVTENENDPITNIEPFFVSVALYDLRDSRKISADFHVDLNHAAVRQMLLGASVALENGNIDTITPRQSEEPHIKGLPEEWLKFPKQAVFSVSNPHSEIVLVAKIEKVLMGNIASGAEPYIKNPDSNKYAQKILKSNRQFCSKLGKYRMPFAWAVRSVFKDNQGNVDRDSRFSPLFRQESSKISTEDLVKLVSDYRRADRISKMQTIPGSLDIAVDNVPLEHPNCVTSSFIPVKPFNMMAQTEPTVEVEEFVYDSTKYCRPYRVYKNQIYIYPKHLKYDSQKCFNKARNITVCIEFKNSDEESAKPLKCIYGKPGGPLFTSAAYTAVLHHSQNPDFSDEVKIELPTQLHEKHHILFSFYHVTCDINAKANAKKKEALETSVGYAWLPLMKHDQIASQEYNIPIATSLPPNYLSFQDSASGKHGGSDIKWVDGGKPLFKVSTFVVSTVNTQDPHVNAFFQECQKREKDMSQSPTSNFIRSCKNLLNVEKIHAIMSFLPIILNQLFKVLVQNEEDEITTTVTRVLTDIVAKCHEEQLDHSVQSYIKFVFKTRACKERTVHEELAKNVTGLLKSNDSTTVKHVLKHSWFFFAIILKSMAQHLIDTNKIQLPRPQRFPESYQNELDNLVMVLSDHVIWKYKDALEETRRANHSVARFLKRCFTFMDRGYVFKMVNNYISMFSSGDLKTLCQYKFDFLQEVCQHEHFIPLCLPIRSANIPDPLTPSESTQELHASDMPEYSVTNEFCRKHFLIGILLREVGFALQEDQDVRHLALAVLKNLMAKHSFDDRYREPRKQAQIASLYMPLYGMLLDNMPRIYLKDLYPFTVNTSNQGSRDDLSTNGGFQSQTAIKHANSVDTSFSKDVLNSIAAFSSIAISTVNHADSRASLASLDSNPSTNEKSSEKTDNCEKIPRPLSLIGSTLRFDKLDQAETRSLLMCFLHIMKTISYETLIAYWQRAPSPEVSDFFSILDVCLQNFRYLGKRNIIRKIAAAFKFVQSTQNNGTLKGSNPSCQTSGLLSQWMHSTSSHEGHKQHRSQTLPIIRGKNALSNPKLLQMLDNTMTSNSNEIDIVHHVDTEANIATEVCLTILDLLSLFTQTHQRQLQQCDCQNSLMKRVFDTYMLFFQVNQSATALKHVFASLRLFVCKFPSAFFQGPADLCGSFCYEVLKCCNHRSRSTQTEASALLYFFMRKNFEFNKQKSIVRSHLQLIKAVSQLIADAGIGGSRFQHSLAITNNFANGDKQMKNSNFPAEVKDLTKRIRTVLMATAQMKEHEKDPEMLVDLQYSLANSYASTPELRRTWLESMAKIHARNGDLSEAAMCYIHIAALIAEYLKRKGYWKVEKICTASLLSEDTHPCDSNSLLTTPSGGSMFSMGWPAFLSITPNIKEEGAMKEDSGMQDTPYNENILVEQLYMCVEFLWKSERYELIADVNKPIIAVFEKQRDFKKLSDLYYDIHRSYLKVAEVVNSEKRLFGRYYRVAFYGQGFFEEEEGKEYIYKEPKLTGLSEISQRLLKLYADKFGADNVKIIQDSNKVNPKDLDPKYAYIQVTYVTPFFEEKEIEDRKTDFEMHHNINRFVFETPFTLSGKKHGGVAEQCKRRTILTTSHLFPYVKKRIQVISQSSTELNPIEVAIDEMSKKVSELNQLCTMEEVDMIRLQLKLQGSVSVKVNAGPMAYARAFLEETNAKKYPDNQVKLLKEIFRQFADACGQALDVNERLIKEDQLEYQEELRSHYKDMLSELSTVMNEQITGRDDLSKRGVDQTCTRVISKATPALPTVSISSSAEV

On to CUEDC2 (UniProt Q9H467), for which the log2 fold change with alvocidib is 0.054; with Tubastatin A it was 0.036; in assay [1] it was 0.03; with defactinib, 0.055; in [2], 0.078; in the assay with encorafenib it was 0.006. In addition, the log2 fold change in [3] is -0.026; in the assay with alisertib, -0.019; in assay [4] it was -0.009; with gefitinib, 0.019.

Turning to DNAJC5 (UniProt Q9H3Z4), the log2 fold change in the assay with alvocidib was -0.216; with Tubastatin A, 0.062; in assay [1], 0.019; with defactinib, 0.011; in [2], 0.054; with encorafenib it was 0.016. Moreover, the log2 fold change is -0.057 in assay [3], -0.119 with alisertib, 0.019 in assay [4] and -0.039 with gefitinib.

With COG7 (UniProt P83436), the log2 fold change in the assay with alvocidib is 0.019; with Tubastatin A it was -0.114; in assay [1] it was -0.02; with defactinib it was 0.056; in [2], -0.047; with encorafenib it was 0.028. For the same target, the log2 fold change was 0.035 in assay [3], 0.014 in the assay with alisertib, 0.012 in assay [4] and 0.004 with gefitinib.

DDX4 (UniProt Q9NQI0): the log2 fold change in the assay with alvocidib is -0.234; in the assay with Tubastatin A, -0.173; in [1], -0.05; with defactinib, -0.058; in assay [2], -0.116; in the assay with encorafenib, -0.047. The log2 fold change is -0.02 in [3], 0.032 in the assay with alisertib, -0.007 in assay [4] and 0.021 in the assay with gefitinib.

Take CIC (UniProt I3L2J0): the log2 fold change with alvocidib was 0.005; with Tubastatin A, -0.03; in assay [1], 0.072; with defactinib it was 0.041; in [2], 0.035; with encorafenib it was -0.002. Further, the log2 fold change was 0.052 in assay [3], -0.027 with alisertib, 0.158 in [4] and -0.098 with gefitinib.

On to CORO1A (UniProt P31146), for which the log2 fold change is 0 with alvocidib; -0.02 with Tubastatin A; 0.013 in assay [1]; -0.034 with defactinib; 0.037 in [2]; -0.051 with encorafenib. The log2 fold change in [3] was 0.144; with alisertib it was -0.018; in assay [4], -0.021; with gefitinib it was -0.037.

As for DHRS3 (UniProt O75911), the log2 fold change with alvocidib is -0.013; with Tubastatin A it was 0.105; in assay [1] it was 0.043; with defactinib, -0.006; in [2] it was 0.085; with encorafenib, -0.044. Further, the log2 fold change in assay [3] was 0.151; with alisertib, -0.006; in assay [4] it was -0.011; in the assay with gefitinib, 0.071.

COASY isoform 2 (UniProt Q13057): the log2 fold change with alvocidib was 0.015; in the assay with Tubastatin A, -0.124; in assay [1] it was -0.003; with defactinib, 0.064; in assay [2], -0.023; with encorafenib, -0.012. The log2 fold change in [3] is 0.032; in the assay with alisertib it was 0.023; in [4], -0.025; with gefitinib it was -0.005.

Turning to CYP51A1 (UniProt Q16850), the log2 fold change is -0.017 with alvocidib; 0.007 with Tubastatin A; 0.005 in assay [1]; -0.001 in the assay with defactinib; 0.023 in [2]; -0.019 with encorafenib. Besides, the log2 fold change was 0.09 in assay [3], 0.019 in the assay with alisertib, 0.053 in assay [4] and 0 in the assay with gefitinib.

Consider CSNK1G3 (UniProt Q9Y6M4), for which the log2 fold change in the assay with alvocidib was 0.032; with Tubastatin A it was 0.064; in assay [1] it was 0.014; with defactinib it was 0.069; in assay [2], 0.03; in the assay with encorafenib, 0.018. The log2 fold change in [3] is -0.033; in the assay with alisertib it was -0.005; in assay [4] it was 0.459 (active); with gefitinib, -0.005.

In the case of DLGAP5 (UniProt Q15398), the log2 fold change with alvocidib is -0.007; with Tubastatin A it was -0.021; in [1], 0.01; with defactinib, 0.004; in assay [2], -0.004; in the assay with encorafenib, 0.024. For the same target, the log2 fold change was 0 in [3], -0.016 with alisertib, -0.02 in [4] and -0.001 with gefitinib.

For COQ9 (UniProt O75208), the log2 fold change with alvocidib was 0.002; with Tubastatin A, -0.041; in [1], -0.035; with defactinib, 0.023; in assay [2] it was 0.136; in the assay with encorafenib, -0.021. Also, the log2 fold change in [3] is 0.024; with alisertib, 0.026; in assay [4] it was 0.025; with gefitinib, -0.012.

Turning to DPH5 isoform 5 (UniProt Q9H2P9), the log2 fold change with alvocidib was -0.012; with Tubastatin A, 0.02; in assay [1], 0.119; with defactinib it was -0.002; in [2], 0.02; with encorafenib, -0.044. The log2 fold change was -0.024 in assay [3], -0.045 in the assay with alisertib, -0.018 in assay [4] and 0.04 with gefitinib.

For DOCK10 (UniProt Q96BY6), the log2 fold change with alvocidib is -0.354; in the assay with Tubastatin A, -0.028; in assay [1], 0.208; in the assay with defactinib, 0.133; in assay [2], 0.046; with encorafenib, 0.067. Also, the log2 fold change in assay [3] is -0.002; in the assay with alisertib, 0.05; in assay [4] it was -0.042; with gefitinib, 0.084.

As for DES (UniProt P17661), the log2 fold change in the assay with alvocidib was -0.144; in the assay with Tubastatin A, 0.091; in [1], -0.023; with defactinib, -0.056; in assay [2], 0.26; in the assay with encorafenib it was 0. Besides, the log2 fold change in assay [3] was -0.029; in the assay with alisertib, -0.017; in assay [4], 0.117; with gefitinib, 0.04.

The values are drawn from the supplement of paper PMC10849652.
